Screens: PubChem BioAssay, National Center for Advancing Translational Sciences (NCATS)
Sm TGR inh: S. mansoni TGR enzyme inhibition. hit rate 3% among 360,000. purified TGR, DTNB reduction, TNB absorbance 405 nm. Q962Y6. Potency, µM (top dose mostly 114 µM), usual class: inhibitors. AID 485364; active = well fitted inhibition curve with a large enough effect; inconclusive = small, poorly fitted or top-dose-only effect; inactive = no such curve, though single readings can be large or run the other way; also: nearly all actives have a fitted effect of over 60% in size
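Kinetic colorimetric format: TGR-catalysed, NADPH-driven DTNB reduction monitored via TNB absorbance. Enzyme dispensed at 20 nM; compound exposure 15 min at room temperature before reaction start.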
LASV entry inh: blocks Lassa virus binding to or entry into cells; hit rate 1.2% among 300,000; Lassa virus pseudotype entry inhibition, cell reporter; Potency, µM (top dose mostly 37.9 µM), hits mostly inhibitors; calls by dose curve; tested in HEK293 cells; also: nearly all actives have a fitted effect of over 50% in size
FMDV inh: blocks foot and mouth disease virus. FMDV antiviral cell-based qHTS. Potency, µM (top dose mostly 57.9 µM), hits mostly inhibitors. hit rate 1.2% among 410,000. AID 1159524; calls by dose curve; tested in HEK293T cells; also: read-out not given here; nearly all actives have a fitted effect of over 45% in size
VACV mCherry inh: inhibitors of vaccinia virus infection (mCherry reporter signal); Vaccinia virus mCherry reporter infection, fluorescence; hit rate 0.63% among 310,000; Potency, µM (series often up to 36.5 µM), hits mostly inhibitors; AID 720579; calls by dose curve; tested in A549 cells; also: nearly all actives have a fitted effect of over 35% in size
VACV Venus inh: vaccinia inhibition (Venus reporter); Vaccinia virus Venus reporter expression, fluorescence; Potency, µM (doses to about 36.5 µM), actives largely listed as inhibitors; hit rate 0.46% among 330,000; calls by dose curve; tested in A549 cells; also: nearly all actives have a fitted effect of over 30% in size
Marburg entry inh: inhibitors of Marburg virus binding or cell entry | Marburg virus pseudotyped entry inhibition, cell reporter | Potency, µM (doses to about 37.8 µM), usual class: inhibitors | hit rate 1.8% among 300,000 | AID 540276; calls by dose curve; tested in HEK293 cells
Of the large screens only hits and unclear results are named; the others gave an inactive call. In the library only some 5.4% were active in any assay of this set; here they are far more common.

COc1ccc2oc(C(=O)OCC(=O)NCCc3ccccc3)c(C)c2c1	none
O=C(NCC1Cc2cccc(-c3cccnc3)c2O1)c1ccc2cc[nH]c2c1 (configuration not stated)	none (no result: Sm TGR inh, LASV entry inh, Marburg entry inh)
Cn1ccnc1C1CCCCN1C(=O)CN1Cc2ccccc2OC(c2ccccc2F)C1 (configuration not stated)	none (no result: Sm TGR inh, LASV entry inh, Marburg entry inh)
CCOC(=O)c1ccccc1NC(=O)Cn1c(-c2nonc2N)nc2ccccc21	LASV entry inh inconclusive, Marburg entry inh 0.052µM (no result: VACV mCherry inh, VACV Venus inh)
Cc1ccc(Sc2c([N+](=O)[O-])c(=O)n(C)c3ccccc23)cc1	Sm TGR inh 2µM, FMDV inh 22.4µM (no result: LASV entry inh, VACV mCherry inh, VACV Venus inh, Marburg entry inh)
Cc1cc2c(c(-c3nc4ccccc4s3)c1)OC(CNC(=O)c1occc1C)C2 (configuration not stated)	none (no result: Sm TGR inh, LASV entry inh, Marburg entry inh)
Cn1c(C(O)C(O)c2ccccc2)nc2ccccc21 (configuration not stated)	none (no result: LASV entry inh, Marburg entry inh)
Cc1csc(N/N=C\c2cccnc2)n1	Sm TGR inh 22.4µM
Cc1ccc(C)c(SCC(=O)OCC(=O)c2ccco2)c1	Sm TGR inh 39.8µM (no result: FMDV inh)
CCN(CC)CCN1C(=O)c2ccccc2NC1c1ccc(N(C)C)cc1 (configuration not stated)	FMDV inh 3.2µM (no result: VACV mCherry inh)
COc1cccc(CN2CCC(n3cc(C(=O)N4CCCCC4)nn3)CC2)c1OC	none (no result: Sm TGR inh, LASV entry inh, Marburg entry inh)
Cc1c(C(=O)Nc2ccccc2Cl)oc2ccc(S(=O)(=O)N3CCCCCC3)cc12	VACV mCherry inh inconclusive, VACV Venus inh inconclusive (no result: Marburg entry inh)
COc1cc(OC)cc(C(=O)N[C@H](C(=O)OCC(=O)c2ccc3c(c2)NC(=O)CO3)C(C)C)c1	none (no result: VACV mCherry inh, VACV Venus inh)
Cc1c(/C=N/NC(=O)c2cccs2)c2ccccc2n1Cc1ccccc1Cl	LASV entry inh 4.1µM, Marburg entry inh 2.9µM
CC1(C)CC(=O)C(C2C3=C(CC(C)(C)CC3=O)Oc3ccccc32)C(=O)C1 (configuration not stated)	Sm TGR inh 5µM, VACV mCherry inh inconclusive
S=C(NCc1ccccc1)NCc1ccccn1	none
Cc1cccc(N2CCN(C(=O)C3CCN(S(=O)(=O)c4cccc5cccnc45)CC3)CC2C)c1 (configuration not stated)	FMDV inh inconclusive (no result: LASV entry inh)
COc1cc(OC)c(/C=N/NC(N)=S)cc1Br	LASV entry inh inconclusive, VACV mCherry inh 1µM, VACV Venus inh 1.3µM, Marburg entry inh inconclusive
COc1ccc(-c2ccc(C(=O)NCC3Cc4cccc(-c5nc(C)cnc5C)c4O3)o2)cc1 (configuration not stated)	none (no result: Sm TGR inh, LASV entry inh, Marburg entry inh)
O=C(Nc1cccc(O)c1)c1cc(-c2ccccc2Cl)on1	LASV entry inh 5µM, FMDV inh 11µM, Marburg entry inh 7.1µM
CC(=O)c1ccc(OC(=O)COc2ccccc2Cl)cc1	Sm TGR inh 39.8µM (no result: LASV entry inh, VACV mCherry inh, VACV Venus inh, Marburg entry inh)
COc1cccc(C(=O)Nc2cccc3ccccc23)c1OC	LASV entry inh inconclusive, Marburg entry inh 8.9µM
COC(=O)N1C/C=C\C(c2ccc(OC)cc2)N(Cc2ccc(F)cc2)C(=O)C1 (configuration not stated)	none (no result: LASV entry inh, Marburg entry inh)
CCOC(=O)c1[nH]c(C)c(CCC(=O)N2CCN(c3cc(Cl)ccc3C)CC2)c1C	FMDV inh inconclusive (no result: Marburg entry inh)
CC(=O)OC1(C)CC(C)C(=O)C(C(O)CC2CC(=O)NC(=O)C2)C1 (configuration not stated)	FMDV inh inconclusive, VACV mCherry inh inconclusive, VACV Venus inh 0.1µM (no result: Sm TGR inh, LASV entry inh, Marburg entry inh)
O=S(=O)(NCC(c1ccco1)S(=O)(=O)c1ccccc1)c1cc(F)ccc1F (configuration not stated)	Sm TGR inh 7.08µM (no result: Marburg entry inh)
COc1ccc(N2CCN(C(=O)CCS(=O)(=O)c3ccc(C)cc3)CC2)cc1	Sm TGR inh 25µM
CC(C)c1ccc(NC2CCCN(C(=O)c3ccoc3)C2)cc1 (configuration not stated)	none (no result: LASV entry inh, VACV mCherry inh, VACV Venus inh, Marburg entry inh)
OCCCc1cn(Cc2ccccc2)c2ccccc12	none
COc1cc(/C=C2/C(=O)NC(=O)N(c3ccccc3)C2=O)ccc1O	Sm TGR inh inconclusive, Marburg entry inh inconclusive
COc1ccc(Nc2nc3ccc(Cl)cc3nc2-n2nc(C)cc2C)cc1	none (no result: Marburg entry inh)
CCOC(=O)c1c(-c2ccc(C)o2)csc1NC(=O)CN1CCCCC1	Sm TGR inh 8.9µM, LASV entry inh inconclusive, FMDV inh inconclusive, Marburg entry inh inconclusive
O=C(Nc1ccccc1N1CCOCC1)c1ccc([N+](=O)[O-])o1	LASV entry inh inconclusive, VACV mCherry inh 11µM, VACV Venus inh inconclusive, Marburg entry inh inconclusive
